Source: PubChem BioAssay
Rows were chosen to be rich in hits. Some 8.7% of all compounds tested hit in one or more screens of this group.
Pf growth 96h = Primary qHTS for delayed death inhibitors of the malarial parasite plastid, 96 hour incubation. P. falciparum luciferase reporter growth, 96 h. Potency, µM (top dose mostly 28.7 µM), without a hit: top-dose activity change, negative = inhibition, most hits filed as inhibitors. 6.9% of 320,000 active. AID 504834, 2011
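Compounds incubated with erythrocytes infected by luciferase-expressing P. falciparum (2% hematocrit, 0.05% parasitemia final) for 96 hours, 37 C in 5% CO2. Growth inhibition scored as decreased luciferase luminescence.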
AMA1 RON2 block = qHTS for Inhibitors of AMA1-RON; Towards Development of Antimalarial Drug Lead: Primary Screen; Plasmodium falciparum AMA1 (3D7) - RON2 peptide interaction; AlphaScreen AMA1-biotinylated RON2 peptide binding; Potency, µM (top dose mostly 58.2 µM), without a hit: at the highest dose activity change, negative = inhibition, usual class: inhibitors; 0.2% of 360,000 active; AID 720542, 2013;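 also: 0% = vehicle wells and -100% = peptide control; nearly all actives have a fitted effect of over 45% in size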
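AMA1 (3D7) with his tag at 25 nM final met compounds first, then biotinylated RON2 peptide at 25 nM; detection used donor plus acceptor beads, 10 µg/mL apiece, read by AlphaScreen after 30 min at room temperature.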
VACV mCherry inh = qHTS for Stage-Specific Inhibitors of Vaccinia Orthopoxvirus: mCherry Reporter Primary qHTS; Vaccinia virus mCherry reporter infection, fluorescence; Potency, µM (top dose mostly 36.5 µM), for the others: at the top dose activity change, negative = inhibition, most hits filed as inhibitors; 0.63% of 310,000 active; AID 720579, 2013; calls by dose curve; tested in A549 cells; also: nearly all actives have a fitted effect of over 35% in size
Pf growth 48h = Primary qHTS for delayed death inhibitors of the malarial parasite plastid, 48 hour incubation; Potency, µM (top dose mostly 28.7 µM), without a hit: at the highest dose activity change, negative = inhibition, actives largely listed as inhibitors; AID 504832, 2011; P. falciparum luciferase growth in erythrocytes, 48 h; 5.9% of 310,000 active
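A one-generation exposure of luciferase-tagged malaria parasites in RPMI 1640/Albumax erythrocyte culture, 37 C and 5% CO2. Inhibition is inferred from decreased luminescence after adding detection reagent.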
Vaccinia Venus = qHTS for Stage-Specific Inhibitors of Vaccinia Orthopoxvirus: Venus Reporter Primary qHTS; Vaccinia virus Venus reporter expression, fluorescence; Potency, µM (top dose mostly 36.5 µM), for inactives: at the top dose activity change, negative = inhibition, hits mostly inhibitors; 0.46% of 330,000 active; AID 720580, 2013; calls by dose curve; tested in A549 cells; also: nearly all actives have a fitted effect of over 30% in size
The depositor's hits bear a star; i = inactive; ? = inconclusive; . = no result shown; [ ] = remark or other dose. Unless noted, calls follow the shape of the dose curve; as a rule, active = well fitted curve in the direction sought with a large enough effect; inconclusive = small, poorly fitted or top-dose-only effect, or another doubt; inactive = no such curve, though single readings can be large; an effect the other way counts as inactive or inconclusive. Unless noted, % is scaled to controls: 0 for no effect and ±100 for the full control effect; potency is read from the fitted curve at half-maximal effect.

SMILES	Pf growth 96h	AMA1 RON2 block	VACV mCherry inh	Pf growth 48h	Vaccinia Venus
CCOC(=O)c1[nH]c(C)c(C(=O)NCCc2ccccc2)c1C	.	.	5%	.	-10%
COc1cc(NC(=S)NCc2ccco2)cc(OC)c1OC	5.2µM*	11%	-17%	-1%	-15%
Nc1nonc1-n1nnc(C(=O)N/N=C/c2cccs2)c1-c1ccc2c(c1)OCO2	0.29µM*	62%	-10%	0.93µM*	-6%
CCCN1CNc2c(c(=O)[nH]c(=S)n2CCc2cccc(OC)c2)C1	.	.	-11%	.	-13%
CCOCc1cnc(C)nc1NCC(=O)c1c(C)[nH]c2ccccc12	1.7µM*	-11%	?	2.1µM*	-15%
COc1ccc2cc(CN(Cc3cccnc3)S(=O)(=O)c3ccccc3)c(=O)[nH]c2c1	.	-5%	-18%	10µM*	-23%
Clc1ccc(Cn2cnc3ccccc32)cc1	2%	-11%	5%	?	6%
COC(CN(C)C(=O)c1ccc2c(c1)NC(=O)c1ccccc1S2)OC	10%	-1%	.	1.5µM*	.
CCOc1ccc(C2=NC(c3ccncc3)=Nc3ccc(C)cc3N2)cc1OCC	.	.	-3%	.	-12%
CNC(=S)N(CCc1c(C)[nH]c2ccc(Cl)cc12)Cc1cccnc1	?	-14%	-27%	?	-23%
Cc1ccc(C(=O)N/N=C/C2=Cc3ccccc3OC2C)cc1 (configuration not stated)	?	11%	-9%	?	-15%
COc1ccc(Cn2nnnc2C(c2cc3ccc(OC)cc3[nH]c2=O)N2CCC(C)CC2)cc1 (configuration not stated)	9.3µM*	-3%	.	.	.
Cc1ccc(CNC(=O)C2CCN(C(=O)c3cnn(-c4ccccc4)c3-n3cccc3)CC2)cc1	.	.	i	.	?
O=C(O)CCc1ccc(-c2cccs2)n1NC(=O)c1ccco1	10µM*	-6%	.	8%	-14%
COc1ccc(NC(=O)c2oc3ccccc3c2NC(=O)COc2ccc(F)cc2)c(OC)c1	.	.	7%	.	8%
CC(=O)c1ccc(-n2c(SCC(=O)c3c[nH]c4ccccc34)nc3ccccc3c2=O)cc1	?	-10%	-7%	12µM*	-24%
S=c1[nH]c2ccccc2s1	.	.	-20%	.	-17%
CCOC(=O)c1ccc(NC(=O)NC2CC3CCC(C2)N3Cc2nnnn2C(C)(C)C)cc1 (configuration not stated)	-13%	6%	.	2.1µM*	.
O=C(Nc1nnc(-c2ccco2)o1)c1ccc([N+](=O)[O-])s1	12µM*	63%	?	-23%	?
COC(=O)c1c(C)oc2ccc(N(C(=O)c3ccncc3)S(=O)(=O)c3ccccc3)cc12	48%	-9%	.	15%	?
COC(=O)c1sccc1S(=O)(=O)N1CCC(n2c(CC3CCCC3)nc3cccnc32)CC1	.	.	-11%	.	-5%
Cc1ccc(C2c3cccn3CCN2S(=O)(=O)c2ccc([N+](=O)[O-])cc2)cc1 (configuration not stated)	.	.	?	.	-28%
CSc1c(CC(=O)Nc2ccccc2Cl)n(Cc2ccccc2)c2ccccc12	?	9%	.	?	-16%
COc1cccc(-n2cc(C(=O)NCc3ccc(C)cc3)c3ccccc3c2=O)c1	.	.	-12%	.	-2%
Cc1cccc(N2C(=O)CN(Cc3sccc3C)C2=S)c1	-4%	34%	-18%	?	-12%
SMILES	Pf growth 96h	AMA1 RON2 block	VACV mCherry inh	Pf growth 48h	Vaccinia Venus
CCCN(CCC)CCCNC(=O)c1cc2c(=O)n(C)c3ccccc3c2s1	.	.	-8%	.	-6%
COc1ccc(-c2nc3c(C#N)c[nH]n3c2NC2CCCC2)c(OC)c1	.	.	-12%	.	-18%
O=C(N/N=C/c1cc(Br)c(O)c(Br)c1)c1cc2c(ccc3ccccc32)o1	13µM*	-10%	-12%	-17%	-13%
Cc1ccc(N2CCN(S(=O)(=O)c3ccc4oc(=O)c5ncn(C)c5c4c3)CC2)c(C)c1	.	.	-28%	.	-21%
CCOC(=O)CNC(=O)CSc1nc2cccnc2n1C1CCCCC1	9.3µM*	17%	-17%	-14%	-12%
OC(CC1CC12c1ccccc1-c1ncccc12)(c1ccccc1)c1ccccc1 (configuration not stated)	0.83µM*	-7%	i	.	-22%
CC12CCC(C(=O)N/N=C/c3ccc(O)cc3O)(OC1=O)C2(C)C (configuration not stated)	?	56%	14µM*	?	-27%
COc1ccc(S(=O)(=O)NCC(c2cccnc2)N2CCN(c3ccc(F)cc3)CC2)cc1C (configuration not stated)	237%	-5%	.	4.7µM*	?
Cc1cccc(NC(=O)Cn2c(C)c(C#N)c3ccccc32)c1C	.	21%	-4%	2.1µM*	0%
CN(C)CCCNC(=O)C[C@H]1C[C@H](C(=O)N2CCCCC2)[C@@]2(CCc3ccccc3)c3[nH]c4ccc(Cl)cc4c3CCN2C1=O	.	14%	13µM*	.	14µM*
O=c1cc(CSc2ccc(Cl)cc2)nc(-c2ccccn2)[nH]1	1.9µM*	-38%	?	2.3µM*	?
CCOC(=O)c1cccc(Nc2nc(-c3cccnc3)nc3ccccc23)c1	8.3µM*	-23%	.	13µM*	22µM*
CCc1nc2cc(C(=O)N3CCC[C@H]3C(=O)OC)cc(NC(=O)c3ccccc3OC)c2n1C	.	.	i	.	-26%
CCSC1=C(C#N)C2(CCCCC2)C(C#N)=C(N)N1	.	0%	.	39%	-25%
O=C(c1ccc2c(c1)N(Cc1ccc(Cl)cc1)C(=O)c1ccccc1S2=O)N1CCN(c2ccccc2F)CC1 (configuration not stated)	.	.	?	.	-29%
COc1ccc2c(c1)C/C(=C\c1ccc(N(C)C)cc1)C2=O	.	.	-24%	.	48%
